hNpr1 antagonist: antagonists of human natriuretic peptide receptor Npr1; HEK293 hNpr1 GloSensor cGMP, ANP-stimulated luminescence; Potency, µM (series often up to 46.3 µM), inactives show top-dose activity change, negative = inhibition, usual class: inhibitors; actives 1.6% (n = 76,000); note: % is set by controls: 0 for no effect and ±100 for the full control effect; nearly all actives have a fitted effect of over 60% in size
Target sequence (P16066 whole entry, looked up): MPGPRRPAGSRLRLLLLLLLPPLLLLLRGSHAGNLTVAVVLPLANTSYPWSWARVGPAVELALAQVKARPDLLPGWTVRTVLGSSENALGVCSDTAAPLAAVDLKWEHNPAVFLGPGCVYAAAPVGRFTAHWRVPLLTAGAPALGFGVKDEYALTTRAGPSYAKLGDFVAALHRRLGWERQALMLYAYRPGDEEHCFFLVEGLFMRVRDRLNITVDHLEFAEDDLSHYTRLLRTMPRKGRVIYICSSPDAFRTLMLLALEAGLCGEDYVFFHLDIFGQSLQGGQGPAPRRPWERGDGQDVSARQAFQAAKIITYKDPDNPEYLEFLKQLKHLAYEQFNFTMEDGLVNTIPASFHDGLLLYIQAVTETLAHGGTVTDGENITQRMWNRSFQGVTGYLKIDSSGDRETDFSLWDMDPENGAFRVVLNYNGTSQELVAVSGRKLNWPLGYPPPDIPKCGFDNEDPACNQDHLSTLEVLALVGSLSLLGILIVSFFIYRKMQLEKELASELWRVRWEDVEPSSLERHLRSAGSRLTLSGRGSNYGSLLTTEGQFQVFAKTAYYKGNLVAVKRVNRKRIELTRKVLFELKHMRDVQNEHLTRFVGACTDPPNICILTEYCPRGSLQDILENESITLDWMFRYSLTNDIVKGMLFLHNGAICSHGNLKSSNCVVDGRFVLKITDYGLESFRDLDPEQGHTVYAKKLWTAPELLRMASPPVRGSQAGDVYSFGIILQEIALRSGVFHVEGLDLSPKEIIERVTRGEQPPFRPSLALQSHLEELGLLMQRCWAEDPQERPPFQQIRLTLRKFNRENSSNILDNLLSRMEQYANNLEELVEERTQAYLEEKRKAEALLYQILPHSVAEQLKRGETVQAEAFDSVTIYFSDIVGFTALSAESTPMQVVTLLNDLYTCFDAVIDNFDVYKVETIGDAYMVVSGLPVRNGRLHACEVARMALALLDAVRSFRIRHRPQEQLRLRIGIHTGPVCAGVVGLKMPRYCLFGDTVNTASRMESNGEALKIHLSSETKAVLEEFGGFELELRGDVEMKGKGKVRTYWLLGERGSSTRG
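Compound pre-incubated 30 min at room temperature on GloSensor-loaded HEK293 cells stably carrying hNpr1 and the pGS-40F cGMP biosensor. Stimulation uses hNppA at 0.1 nM final; luminescence is taken at baseline and 20 min post-agonist.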
HEK293 tox: kills HEK 293 cells; Potency, µM (doses to about 115 µM), without a hit: top-dose activity change, negative = cytotoxicity, most hits filed as inhibitors; HEK 293 viability, ATP luminescence (CellTiter-Glo), 48-72 h; actives 6.6% (n = 94,000); active = well fitted curve in the direction sought with a large enough effect; inconclusive = small, poorly fitted or top-dose-only effect, or another doubt; inactive = no such curve, though single readings can be large; an effect the other way counts as inactive or inconclusive; note: % is set by controls: 0 for no effect and ±100 for the full control effect; nearly all actives have a fitted effect of over 60% in size
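CellTiter-Glo luminescence (cellular ATP) was read after 48 or 72 hr of compound exposure at 37 degree Celsius. Cells were HEK 293 plated at 250 cells/well.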
Luciferase inh: blocks purified firefly luciferase enzyme activity. AID 1347043. actives 2.5% (n = 76,000). P08659. Potency, µM (doses to about 115 µM), usual class: inhibitors. purified P. pyralis luciferase, luminescence, biochemical; active = well fitted curve in the direction sought with a large enough effect; inconclusive = small, poorly fitted or top-dose-only effect, or another doubt; inactive = no such curve, though single readings can be large; an effect the other way counts as inactive or inconclusive; note: % is set by controls: 0 for no effect and ±100 for the full control effect; nearly all actives have a fitted effect of over 65% in size
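FLuc 10nM, D-luciferin 10uM, ATP 10uM, Mg acetate 10mM, Tris acetate pH 7.5, Tween/BSA; cpd qHTS; enzyme added last; CCD luminescence.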
3T3 cytotox: kills NIH 3T3 cells; actives 4.3% (n = 94,000); NIH 3T3 viability, CellTiter-Glo ATP luminescence, 48-72 h; AID 1345082; Potency, µM (top dose mostly 96.7 µM), for inactives: at the top dose activity change, negative = cytotoxicity, usual class: inhibitors; active = well fitted curve in the direction sought with a large enough effect; inconclusive = small, poorly fitted or top-dose-only effect, or another doubt; inactive = no such curve, though single readings can be large; an effect the other way counts as inactive or inconclusive; note: % is set by controls: 0 for no effect and ±100 for the full control effect; nearly all actives have a fitted effect of over 55% in size
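Luminescent ATP readout (CellTiter-Glo, 10 min RT) after 48 or 72 hr compound exposure of NIH 3T3 cells seeded at 400 cells/well in 1536-well format; quantitative HTS.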
Npr1 antag conf: hNpr1 antagonism, confirmation assay. shares compounds with hNpr1 antagonist. HEK293 hNpr1 cGMP GloSensor luminescence, ANP-stimulated. Potency, µM (doses to about 57.6 µM), inactives show at the highest dose activity change, negative = inhibition, hits mostly inhibitors. actives 76% (n = 1,400). AID 1347044; note: nearly all actives have a fitted effect of over 70% in size
Npr2 selectivity: hNpr2 antagonism, selectivity versus Npr1; shares compounds with hNpr1 antagonist; HEK293 hNpr2 GloSensor cGMP luminescence, CNP-stimulated; Potency, µM (top dose mostly 57.6 µM), inactives show at the highest dose activity change, negative = inhibition, hits mostly inhibitors; actives 67% (n = 1,400); note: nearly all actives have a fitted effect of over 70% in size
FLuc counter: counter-screen for Npr1 antagonists: firefly luciferase inhibitors. Potency, µM (doses to about 57.6 µM), for the others: at the top dose activity change, negative = inhibition, most hits filed as inhibitors. actives 0.7% (n = 1,400). purified FLuc enzyme, luminescence, Km substrate. shares compounds with hNpr1 antagonist; active = well fitted curve in the direction sought with a large enough effect; inconclusive = small, poorly fitted or top-dose-only effect, or another doubt; inactive = no such curve, though single readings can be large; an effect the other way counts as inactive or inconclusive; note: 0% is about no effect
GloSensor cGMP: counter-screen for Npr1 antagonists: GloSensor control cell line. HEK293 GloSensor cGMP, SNP-stimulated, luminescence. actives 69% (n = 1,400). AID 1347051. shares compounds with hNpr1 antagonist. Potency, µM (series often up to 57.6 µM), inactives show at the highest dose activity change, negative = inhibition, most hits filed as inhibitors; note: % is set by controls: 0 for no effect and ±100 for the full control effect; nearly all actives have a fitted effect of over 70% in size
Starred values were filed as active, the others as inactive; i = inactive; ? = inconclusive; nt = not tested or not shown; [ ] = dose if it differs, or a comment. The list is not random: actives were taken first. Their share in the collection is about 11%. Unless noted, calls come from the whole dose curve. Potency is the fitted concentration of half-maximal effect.

SMILES	hNpr1 antagonist	HEK293 tox	Luciferase inh	3T3 cytotox	Npr1 antag conf	Npr2 selectivity	FLuc counter	GloSensor cGMP
O=C(Cc1c[nH]c2ccccc12)N1CCCN(c2cc(-c3ccc(Br)cc3)[nH]n2)CC1	15.8µM*	?	i	35.5µM*	24.3µM*	27.3µM*	-7.0%	27.3µM*
CCOc1cccc(CN2CCCC3(Cc4ccccc4CNC3=O)C2)c1 (centres undefined)	nt	-29.4%	nt	-4.4%	nt	nt	nt	nt
COCC1CN(C2CCC2)CC12CCN(C(=O)CCC1CCCC1)CC2 (centres undefined)	-19.4%	?	i	?	nt	nt	nt	nt
CN1c2cccnc2CN(C2CCCCC2)CC[C@H]1CO	1.1%[70.6 µM]	-1.2%[230 µM]	i	-7.4%[230 µM]	nt	nt	nt	nt
Cc1ccc(F)c(C(CC(=O)NCc2ccco2)c2c[nH]c3ccc([N+](=O)[O-])cc23)c1 (centres undefined)	-29.3%	39.8µM*	i	31.6µM*	?	?	3.4%	?
COCCNC(=O)c1nc(-c2ccc(F)cc2)c2cnccn12	28.3%[70.6 µM]	-13.9%[172 µM]	i	-15.9%[138 µM]	nt	nt	nt	nt
COc1cc(OC)cc(C(=O)NC2CCN(c3cc(-c4ccccc4)[nH]n3)CC2)c1	0.0%	?	i	?	nt	nt	nt	nt
CN(C)C(=O)c1cccc(-c2cc(F)c3nc(N)sc3c2)c1	2.6%	?	?	?	nt	nt	nt	nt
COc1ccc(NC(=O)COc2ccc(-c3nnc4n3CCCC4)cc2)c(OC)c1	2.5%	-15.3%	i	?	nt	nt	nt	nt
O=C(NC1CCN(c2cc(-c3ccc(Cl)cc3)[nH]n2)CC1)c1cccc(F)c1	2.4%	?	i	-2.6%	nt	nt	nt	nt
O=C(c1ccc2c(c1)OCO2)N1CCCN(c2cc(-c3ccc(Br)cc3)[nH]n2)CC1	17.8µM*	?	i	?	24.3µM*	24.3µM*	2.4%	30.6µM*
COc1cccc(-c2cc(C3CCN(C(=O)c4ccccc4Br)CC3)[nH]n2)c1	17.8µM*	28.2µM*	i	?	24.3µM*	24.3µM*	0.0%	21.7µM*
Cn1cc(CN2CCN(C(=O)c3ccoc3)CC2)ccc1=O	-2.9%	3.9%	i	i	nt	nt	nt	nt
CC(=O)N1CCCN(c2ccnc3ccnn23)CC1	nt	-3.8%[172 µM]	nt	-10.6%[138 µM]	nt	nt	nt	nt
Cc1csc(NC(=O)C2CC(=O)N(c3n[nH]c4cccc(F)c34)C2)n1 (centres undefined)	3.8%	?	i	-20.1%	nt	nt	nt	nt
O=C(NCc1ccccc1Cl)c1csc(N2CCN(c3ccc(F)cc3)CC2)n1	11.2µM*	?	i	?	21.7µM*	21.7µM*	-6.8%	19.3µM*
Cc1cn2nc(C(=O)NCc3ccc(Cl)cc3)cc2c(N2CCCC2)n1	5.9%	?	i	?	nt	nt	nt	nt
c1ccc(CNC[C@H]2COCc3nc4ccccc4n32)cc1	22.4µM*	?	i	?	35.3µM*	31.4µM*	-0.9%[86.2 µM]	28µM*
COCC1CN(S(=O)(=O)Cc2ccc(C)c(C)c2)CC12CCNCC2 (centres undefined)	2.2%	-4.4%	i	-7.5%	nt	nt	nt	nt
Cn1cc(CC(=O)N2CCCc3ncc(C(=O)N4CCC(c5ccccc5)CC4)cc32)c2ccccc21	15.8µM*	39.8µM*	i	?	21.7µM*	21.7µM*	6.2%	19.3µM*
CC1=C[C@@H](CNC(=O)NCc2ccccc2)[C@H](C(C)C)C[C@H]1CC(=O)N1CCN(C)CC1	0.5%	-10.3%	i	-1.1%	nt	nt	nt	nt
COc1ccc2nc3n(c2c1)[C@@H](CNCc1ccc(C(F)(F)F)cc1)COC3	35.5µM*	?	i	?	31.4µM*	35.3µM*	-1.6%[86.2 µM]	28µM*
c1ccc(O[C@H]2COCCN(Cc3ccc(-c4ccccc4)cc3)C2)cc1	-23.5%[70.6 µM]	-28.7%[172 µM]	i	?	nt	nt	nt	nt
Cc1ccccc1CNC(=O)c1ccc(CN2C(=O)NC3(CCOCC3)C2=O)cc1	-3.0%	-1.9%	i	i	nt	nt	nt	nt
O=C(Nc1cccc2ccccc12)O[C@@H]1CO[C@H]2[C@@H]1OC[C@@H]2Nc1nccc(-c2cccc(F)c2)n1	-22.3%	39.8µM*	i	?	?	?	5.8%	-27.4%
SMILES	hNpr1 antagonist	HEK293 tox	Luciferase inh	3T3 cytotox	Npr1 antag conf	Npr2 selectivity	FLuc counter	GloSensor cGMP
CC(=O)N1CCC(c2nnc3n2C(C(=O)N2CCN(C)CC2)CC3)CC1 (centres undefined)	nt	-11.5%	nt	-17.3%	nt	nt	nt	nt
COc1cc(Cl)ccc1C(=O)N1CCC(Cc2nc(-c3ccc(F)cc3)no2)CC1	5.62µM*	?	i	11.2µM*	4.85µM*	6.11µM*	0.8%	6.85µM*
COc1cc(CN2CCC(C)(NC(C)=O)CC2)cc(-c2ccncc2)c1	nt	nt	nt	nt	22.2µM*	8.86µM*	2.1%[86.2 µM]	-17.7%[86.2 µM]
O=C(CN1CCCc2nc(-c3ccncc3)ncc2C1=O)N1CCc2ccccc2C1	8.91µM*	35.5µM*	i	?	12.2µM*	15.3µM*	2.4%	15.3µM*
Cc1cccc(S(=O)(=O)N2CCCN(C)c3ccccc32)c1	-6.2%	?	i	?	nt	nt	nt	nt
COc1ccccc1NC(=O)c1cnc(-c2ccc(F)cc2)nc1-c1ccncc1	-14.0%	0.8%	i	i	nt	nt	nt	nt
COc1ccc(C(=O)N2CCC3(CC2)NC(=O)N(Cc2ccccc2)C3=O)cc1F	?	?	i	-20.3%	nt	nt	nt	nt
COc1ccc(-c2noc(CC3CCN(C(=O)c4cc(Cl)ccc4OC)CC3)n2)cc1	-28.9%	31.6µM*	i	?	21.7µM*	24.3µM*	-5.2%	21.7µM*
COC(=O)N1CCN(c2ccc3nnc(C)n3n2)CC1	nt	-0.1%[172 µM]	nt	?	nt	nt	nt	nt
O=C(CCC1CCCC1)N1CCC2(CC1)CC(N(C(=O)c1ccccc1)C1CC1)CCO2 (centres undefined)	?	?	i	?	?	-27.5%	0.1%	?

Assay outcomes deposited in PubChem BioAssay by National Center for Advancing Translational Sciences (NCATS).
